Most compounds without a hit are left out; they make up all but 19% or so of the library.
IL1B secr inh: inflammasome signaling inhibition, IL-1 beta readout | THP-1 LPS/ATP IL-1B secretion, AlphaLISA, 16 h; stronger effect = lower value | activity change, % at 57.5 µM | hit rate 4.7% among 360,000 | AID 743279; in the data active = activity change below about -50%; inconclusive = mostly about -30% to -49%
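THP-1 cells pretreated 1 hr with compounds (up to 57.5 uM final), then stimulated with LPS (250 ng/mL final) plus ATP (1.25 mM final); secreted IL-1B measured by AlphaLISA after 16 hr, decreased signal indicating inhibition.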
ELG1 repair inh: blocks ELG1-dependent DNA repair in HEK293T cells. HEK293T ELG1-luciferase reporter, luminescence, 16 h; DNA damage induced by 5-fluorouridine. Potency, µM (titrated, usually from 46.1 µM), for inactives: at the top dose activity change, negative = inhibition, usual class: inhibitors. hit rate 2.3% among 330,000. AID 504467; also: potency is read from the fitted curve at half-maximal effect; nearly all actives have a fitted effect of over 55% in size
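Quantitative HTS, concentration-response format. 2,000 cells/well co-treated with 5-fluorouridine and compound, 16 hr in 5% CO2 at 37 °C; ONE-Glo luminescence read after 30 min.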
DT40 TDP1 no CPT: qHTS for Inhibitors of human tyrosyl-DNA phosphodiesterase 1 (TDP1): qHTS in cells in absence of CPT | DT40 Tdp1-/- hTDP1 cells, no CPT, ATP luminescence, 48 h | Potency, µM (highest dose often 46.2 µM), for the others: top-dose activity change, negative = growth inhibition, usual class: inhibitors | hit rate 15% among 420,000; also: potency is read from the fitted curve at half-maximal effect; nearly all actives have a fitted effect of over 55% in size
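Cells were dispensed at 400 per well, compounds added by pin tool, plates incubated ≥48 hr at 37 °C, then CellTiter-Glo added for 30 min at room temperature before luminescence reading. Line: DT40 Tdp1-/- complemented with hTDP1; camptothecin omitted.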
TDP1 cell CPT: growth inhibition of DT40 Tdp1-/-;hTDP1 cells with camptothecin (screen for TDP1 inhibitors); hit rate 12% among 420,000; Potency, µM (series often up to 46.2 µM), for the others: at the top dose activity change, negative = growth inhibition, usual class: inhibitors; chicken DT40 Tdp1-/-;hTDP1 cells + 20 nM CPT, ATP luminescence, 48 h; also: potency is read from the fitted curve at half-maximal effect; nearly all actives have a fitted effect of over 55% in size
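Cell growth measured by CellTiter-Glo luminescence after a minimum 48 h, 37 C compound exposure with 20 nM CPT in Tdp1-knockout DT40 cells stably expressing hTDP1, seeded 400/well; qHTS titration format.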
HT1080NT lethal: kills 2HG-producing HT-1080-NT fibrosarcoma cells. HT-1080-NT fibrosarcoma viability, CellTiter-Glo ATP luminescence, 48 h. hit rate 1.6% among 360,000. Potency, µM (doses to about 46.1 µM), for inactives: at the highest dose activity, negative = less viability, actives largely listed as cytotoxic;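 also: NT is the 2HG producing partner of a matched IDH1 knockdown line; potency is read from the fitted curve at half-maximal effect; 0% = DMSO-treated cells and -100% = media-only wells without cells; nearly all actives have a fitted effect of over 55% in size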
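Luminescent CellTiter-Glo readout after 48 hours of compound exposure at 37 degrees C defined viability of HT-1080-NT cells. Activity was normalized to DMSO wells and cell-free media wells; concentration-response curves were fitted and assigned curve classes.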
HT1080 IDH1KD tx: kills HT-1080 cells with IDH1 knockdown; HT-1080 IDH1 knockdown viability, ATP luminescence, 48 h; hit rate 2% among 360,000; AID 686971; Potency, µM (highest dose often 46.1 µM), inactives show at the top dose activity, negative = toxicity, usual class: cytotoxic;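 also: potency is read from the fitted curve at half-maximal effect; 0% = DMSO wells and -100% = cell-free medium wells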
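Knockdown cells (IDH1KD HT-1080) received compounds 2 h after plating at 750 cells/well and were kept 48 h at 37 °C in 5% FBS RPMI. A CellTiter-Glo luminescence read gave % activity for curve fitting.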
Numbers without * were called inactive; [ ] = another dose, or the depositor's remark. Unless noted, calls follow the shape of the dose curve; as a rule, active = well fitted curve in the direction sought with a large enough effect; inconclusive = small, poorly fitted or top-dose-only effect, or another doubt; inactive = no such curve, though single readings can be large; an effect the other way counts as inactive or inconclusive. Unless noted, % is scaled to controls: 0 for no effect and ±100 for the full control effect.

How did CCOc1ccc2nc(C)cc(Nc3cccc([N+](=O)[O-])c3)c2c1 do in these assays?
IL1B secr inh: -118*; ELG1 repair inh: -3%; DT40 TDP1 no CPT: 12µM*; TDP1 cell CPT: 3.3µM*; HT1080NT lethal: -28%; HT1080 IDH1KD tx: 18µM*

What do the screens show for `CC(NC(=O)COC(=O)c1ccc(CO)cc1)C1CC2CCC1C2` (centres undefined)?
IL1B secr inh: 0; ELG1 repair inh: 20%; DT40 TDP1 no CPT: 5%; TDP1 cell CPT: inconclusive; HT1080NT lethal: -7%; HT1080 IDH1KD tx: 4%

How did Cc1cc(F)ccc1NC(=O)c1ccc(NS(=O)(=O)c2cccs2)cc1 do in these assays?
IL1B secr inh: -1; DT40 TDP1 no CPT: inconclusive; TDP1 cell CPT: -6%; HT1080NT lethal: -2%; HT1080 IDH1KD tx: -5%

What do the screens show for `Cn1c(O)c(N=NC(N)=S)c2ccccc21`?
DT40 TDP1 no CPT: 5.3µM*; TDP1 cell CPT: 6.7µM*

Results for COc1ccc(-c2cc(C(=O)Nc3cc(Cl)ccc3O)no2)cc1 ?
IL1B secr inh: inconclusive; ELG1 repair inh: inconclusive; DT40 TDP1 no CPT: inconclusive; TDP1 cell CPT: inconclusive; HT1080NT lethal: inconclusive; HT1080 IDH1KD tx: 22%

What do the screens show for `CC(C)(C)OC(=O)C[C@H]1C/C=C\C[C@H](CC(=O)N(CCO)Cc2ccccc2)C(=O)N[C@H](C(C)(C)C)COC1=O`?
IL1B secr inh: -3; ELG1 repair inh: inconclusive; DT40 TDP1 no CPT: 21µM*; TDP1 cell CPT: 29µM*; HT1080NT lethal: 22%; HT1080 IDH1KD tx: -3%

Results for CC1=CC(C)(C)N(S(=O)(=O)c2ccc(C)cc2)c2ccccc21 ?
IL1B secr inh: 34; ELG1 repair inh: -4%; DT40 TDP1 no CPT: 18µM*; TDP1 cell CPT: 12µM*; HT1080NT lethal: 6.3µM*; HT1080 IDH1KD tx: inconclusive

What do the screens show for `C=CCc1c(C)nc(SC)nc1Nc1ccc(C)cc1`?
IL1B secr inh: -8; ELG1 repair inh: inconclusive; DT40 TDP1 no CPT: 21µM*; TDP1 cell CPT: 9.2µM*; HT1080NT lethal: -19%; HT1080 IDH1KD tx: 2%

Results for Cc1ccc(NC(=O)c2ccc(-c3nn(C)c(=O)c4ccccc34)cc2)cc1 ?
IL1B secr inh: -8; ELG1 repair inh: inconclusive; DT40 TDP1 no CPT: inconclusive; TDP1 cell CPT: 21µM*; HT1080NT lethal: 0%; HT1080 IDH1KD tx: 0%

What do the screens show for `NC1=NN(c2c(Cl)cc(Cl)cc2Cl)C(=O)C1`?
IL1B secr inh: 26; DT40 TDP1 no CPT: -15%; TDP1 cell CPT: 4%; HT1080NT lethal: 2%; HT1080 IDH1KD tx: 11%

How did CCOc1ccccc1CN1CCCC(c2nc(C)ncc2-c2ccc(F)cc2)C1 (centres undefined) do in these assays?
DT40 TDP1 no CPT: 18µM*; TDP1 cell CPT: inconclusive

How did CC(=O)c1ccc(OCc2cc(C(=O)N(C)C(C)c3ccon3)no2)cc1 (centres undefined) do in these assays?
IL1B secr inh: -7; DT40 TDP1 no CPT: 18µM*; TDP1 cell CPT: inconclusive; HT1080NT lethal: -5%; HT1080 IDH1KD tx: -7%

What do the screens show for `COc1ccccc1NC(=O)c1ccc(S(=O)(=O)N(C)c2ccccc2OC)cc1`?
IL1B secr inh: 13; ELG1 repair inh: inconclusive; DT40 TDP1 no CPT: inconclusive; TDP1 cell CPT: inconclusive; HT1080NT lethal: -5%; HT1080 IDH1KD tx: -10%

Results for Clc1ncc(C#Cc2ccccc2)c2ncncc12 ?
DT40 TDP1 no CPT: 0.79µM*; TDP1 cell CPT: 1.4µM*; HT1080NT lethal: inconclusive; HT1080 IDH1KD tx: inconclusive

How did Cn1c(O)c(N=NC(=O)c2ccccc2O)c2ccccc21 do in these assays?
IL1B secr inh: -2; ELG1 repair inh: inconclusive; DT40 TDP1 no CPT: 16µM*; TDP1 cell CPT: 13µM*; HT1080NT lethal: -8%; HT1080 IDH1KD tx: inconclusive

What do the screens show for `CS(=O)(=O)N1CCn2c1nc1ccccc12`?
IL1B secr inh: 3; ELG1 repair inh: 12%; DT40 TDP1 no CPT: -22%; TDP1 cell CPT: 14%; HT1080NT lethal: 9%; HT1080 IDH1KD tx: 7%

How did COc1ccc(Nc2cccc3ccccc23)cc1 do in these assays?
IL1B secr inh: 0; ELG1 repair inh: inconclusive; DT40 TDP1 no CPT: inconclusive; TDP1 cell CPT: inconclusive; HT1080NT lethal: -2%; HT1080 IDH1KD tx: -8%

How did COc1ccc(CCNC(=O)CCc2cn(C)c3ccccc23)c(OC)c1OC do in these assays?
IL1B secr inh: -22; ELG1 repair inh: -1%; DT40 TDP1 no CPT: -29%; TDP1 cell CPT: -5%; HT1080NT lethal: 4%; HT1080 IDH1KD tx: -2%

What do the screens show for `O=S(=O)(Nc1cccc2ccccc12)c1ccccc1`?
IL1B secr inh: -10; ELG1 repair inh: inconclusive; DT40 TDP1 no CPT: -19%; TDP1 cell CPT: -27%; HT1080NT lethal: -7%; HT1080 IDH1KD tx: -18%

What do the screens show for `O=C(NCc1ccc(N2CCCC2=O)cc1)c1cc(COc2c(F)cccc2F)on1`?
IL1B secr inh: -13; ELG1 repair inh: inconclusive; DT40 TDP1 no CPT: inconclusive; TDP1 cell CPT: inconclusive; HT1080NT lethal: 3%; HT1080 IDH1KD tx: 7%

Results for Cc1cc(N2CCN(S(=O)(=O)c3ccc(Cl)c(Cl)c3)CC2)c2ccccc2n1 ?
IL1B secr inh: -12; ELG1 repair inh: inconclusive; DT40 TDP1 no CPT: 16µM*; TDP1 cell CPT: inconclusive; HT1080NT lethal: inconclusive; HT1080 IDH1KD tx: inconclusive

What do the screens show for `O=C1C=C(C#Cc2ccccc2)C[C@@H](c2ccc(F)cc2)C1`?
IL1B secr inh: -85*; DT40 TDP1 no CPT: 4.6µM*; TDP1 cell CPT: 4.6µM*; HT1080NT lethal: inconclusive; HT1080 IDH1KD tx: -16%

Results for CC(C)C(c1nnnn1Cc1ccccc1)N1CCc2ccccc2C1 (centres undefined) ?
IL1B secr inh: 6; ELG1 repair inh: -6%; DT40 TDP1 no CPT: 16µM*; TDP1 cell CPT: inconclusive; HT1080NT lethal: -4%; HT1080 IDH1KD tx: 8%[9.24 µM]

How did CC1(C)Cc2cccc(OCC(=O)Nc3cc(S(C)(=O)=O)ccc3Cl)c2O1 do in these assays?
IL1B secr inh: 5; ELG1 repair inh: -27%; DT40 TDP1 no CPT: -18%; TDP1 cell CPT: -22%; HT1080NT lethal: -4%; HT1080 IDH1KD tx: -1%

How did CC(C)(C)NC(=O)N1CCC(C(=O)O)CC1 do in these assays?
DT40 TDP1 no CPT: -2%; TDP1 cell CPT: -12%

What do the screens show for `O=C1C=C(Nc2cccnc2)c2ccccc2C1=O`?
IL1B secr inh: -70*; DT40 TDP1 no CPT: 7.3µM*; TDP1 cell CPT: 7.3µM*; HT1080NT lethal: 23µM*; HT1080 IDH1KD tx: 23µM*

Results for Cc1ccc(CN2C(=O)C(CC(C)C)Nc3ncnc(N4CCOCC4)c32)cc1 (centres undefined) ?
IL1B secr inh: 14; ELG1 repair inh: 3%; DT40 TDP1 no CPT: -27%; TDP1 cell CPT: -9%; HT1080NT lethal: 0%; HT1080 IDH1KD tx: 9%

How did CCC(=O)NC(=S)Nc1ccc(NC(=O)COc2ccc(Cl)c(C)c2)cc1 do in these assays?
IL1B secr inh: 2; ELG1 repair inh: -27%; DT40 TDP1 no CPT: 16µM*; TDP1 cell CPT: 13µM*; HT1080NT lethal: -7%; HT1080 IDH1KD tx: -13%

What do the screens show for `Cc1ccccc1NC(=S)NC(NC(=O)c1ccccc1C)C(Cl)(Cl)Cl` (centres undefined)?
IL1B secr inh: -12; ELG1 repair inh: -4%; DT40 TDP1 no CPT: 21µM*; TDP1 cell CPT: inconclusive; HT1080NT lethal: -21%; HT1080 IDH1KD tx: -15%

Source: PubChem BioAssay
